48 compounds from PubChem BioAssay AID903 (National Center for Advancing Translational Sciences (NCATS), 2007) can be followed below.

The campaign covered roughly 55,000 compounds. About 340 (0.62%) were called active. Roughly 3% stayed inconclusive and do not appear here. The entries come from a sample that favours actives as a whole. Entries that show only a call come without a potency. A number with no mark means an inactive call. Calls come from the whole dose curve; as a rule, active = well fitted cell-killing curve with a large enough effect; inconclusive = small, poorly fitted or top-dose-only effect; inactive = no such curve, though single readings can be large or run the other way.
Potency is the fitted concentration of half-maximal effect.

A short description of the test: qHTS Screen for Compounds that Selectively Target Cancer Cells with p53 Mutations: Cytotoxicity of p53 Null Cells at the Permissive Temperature. Note: nearly all actives have a fitted effect of over 55% in size. Particulars: H1299-neo p53 null cells, ATP luminescence, 24 h, 32C; series mostly up to 46.1 µM. An excerpt: NIH Chemical Genomics Center [NCGC] NIH Molecular Libraries Screening Centers Network [MLSCN] MLSCN Grant: 1 X01 MH079844-01 Assay Submitter (PI): Dr. SUN, YI, University of Michigan NCGC Assay Overview: Synthetic Lethal Screen for Compounds to Kill Cancer Cells with p53 Mutation. Tumor suppressor gene p53 serves as a major cellular barrier against tumorigenesis. […] The goal of this screening is to identify small molecule probes that selectively kill cancer cells with mutations in p53. This screening was carried out using two lines of H1299 lung cancer cells. The H1299-p53 A138V line express a temperature sensitive p53 mutant (p53ts) in which the mutant p53 protein (A138V) is in the mutant confirmation when grown at 39C (the nonpermissive temperature) and in the wild type conformation when grown at 32C (the permissive temperature). A H1299-neo line (p53 null) grown at both 39C and 32C were used as counter-screens to filter out false positive associated with temperature shifting. The small molecular compounds that selectively target mutant p53-containing cancer cells were selected as candidate probes for further study. A cytotoxicity assay based on the measurement of ATP contents in cells was used in this screen. Concentration-responses of all the compounds in the library collection were determined in qHTS using the cell lines and temperature conditions as above.
NCGC Assay Protocol Summary: Both the H1299-p53A138V and H1299-neo cell lines were provided by Dr.Yi Sun, a PI at the University Michigan. The cells were maintained and cultured at 37C. The resuspended frozen cells were used to plate the cells in the 1536-well assay plates at a density of 600 cells per well in 5 ul medium. The assay plates with the cells were incubated at 37C for 16 to 30 hours before the experiments. The library compounds in DMSO solution were added to the cells in assay plates and incubated 24 hours at 39C (for mutant p53 conformation) or 32C (for normal p53 conformation as control). An ATP_lite assay kit (PerkinElmer) was used to determine the cell viability. Tomaxifen (100uM) was used as the positive control for cell killing. Data were normalized to the controls for basal activity (DMSO only) and 100% killing (100uM tamoxifen). AC50 values were determined from concentration-response data modeled with the standard Hill equation. P53 assay protocol: 1. Reagent; 5 uL H1299-p53A138V or H1299-neo cell cells/well 2. Time; overnight; 37C incubation 3. Compounds; 23 nL; 5.9 nM to 46 uM 4. Controls; 23 nL; Tamoxifen 100 uM 5. Time; 24 hr; 32C incubation 6. Reagent; 3 uL; ATP_Lite reagent 7. Time; 20 min; Room Temperature 8. Detection; Luminescence; Viewlux plate reader Keywords: p53, synthetic lethal, cancer, cell viability, cytotoxicity, H1299 cell line, luminescence, MLSMR, MLSCN, NIH Roadmap, qHTS, NCGC
For orientation: In qHTS, concentration-response curves come from the screen itself.
On to `Cn1c(=O)cc(OCC(=O)N2CCN(c3ccccc3F)CC2)c2ccccc21`, for which the Potency entry is “inactive”. With `CCCCCn1c(CCNC(=O)c2ccc(F)cc2)nc2ccccc21`, the Potency entry was “inactive”. As for `COc1ccc(C(=O)Nc2onc3c2CCCC3)cc1`, the Potency was 7.94 µM (active). For the compound `Cc1nnc(N2CCC(C(=O)Nc3ccc(F)cc3)CC2)c2nn(-c3ccc(Cl)cc3)c(C)c12`, the Potency result is “inactive”.

For `CC(C)NC(=S)N1CCN(S(C)(=O)=O)CC1`, the Potency result was “inactive”. For the compound `COc1ccc(N2CCN(c3nc(-c4ccccc4F)nc4ccccc34)CC2)cc1`, the Potency result is “inactive”. Same read-out and setting: the same measure for `COC(=O)c1ccc(NC(=O)CSc2nncc3ccc(OC)c(OC)c23)cc1`: “inactive”; for `O=C(Nc1nc2c(s1)CCCC2)c1ccccc1F`: 6.31 µM (active); for `COc1ccc(-c2csc(-c3c(N)c(C(=O)c4ccc(OC)c(OC)c4)n4ccccc34)n2)cc1`: “inactive”. Still for that read-out and setting: to `C/C=C/c1ccc(OCCOc2ccc(C=O)cc2OC)c(OC)c1` belongs “inactive”; to `Cc1cc(C)c2oc(-c3cccc(NC(=O)c4cccc(F)c4)c3C)nc2c1`, “inactive”; to `COc1ccccc1Nc1c2c(nc3ccc(NC(=O)/C=C/c4cc(OC)c(OC)c(OC)c4)cc13)CCCC2`, 15.8 µM (active). Still for that read-out and setting: to `Cc1ccc(CSCC(N)C(=O)O)cc1` (stereo not drawn) belongs “inactive”; to `O=C(CCC(=O)N1CC2CCCN2c2ccccc21)NCc1ccccc1Cl` (stereo not drawn), “inactive”.

As to `Cc1ccc(CCNC(=O)C2CCN(c3nnc(-n4cccc4CNc4ccc(C)cc4)s3)CC2)cc1`, the Potency entry was “inactive”. The same measure, in the same setting: to `CC(=O)c1ccc(NC(=O)Nc2ccc([N+](=O)[O-])cc2C)cc1` belongs “inactive”; to `O=S(=O)(c1ccc(Br)cc1)c1nnn2c1nc(NC1CCCCCC1)c1sccc12`, “inactive”.

As for `COc1cccc(CNC(=O)c2ccc3c(c2)N(Cc2ccc(C(F)(F)F)cc2)C(=O)c2ccccc2S3)c1OC`, the Potency entry was “inactive”. Consider `Cc1cccc(NC(=O)Cn2cc(S(=O)(=O)Cc3ccccc3Cl)c3ccccc32)c1`, for which the Potency result is “inactive”. Regarding `COc1ccc(CCNC(=O)c2c3c(nc4ccccc24)C(=O)N(C2CCCCC2)C3)cc1OC`, the Potency result is “inactive”. The same measure, in the same setting: the same measure for `CCn1c(SCC(=O)Nc2ccc(C)cc2)nc2nc3c(cc2c1=O)CCCC3`: “inactive”; for `Cc1ccc2nc(/C(C#N)=C/c3ccccc3F)[nH]c2c1`: “inactive”; for `O=C(NCC(c1ccc(Cl)cc1)N1CCOCC1)c1ccccc1F` (stereo not drawn): “inactive”.

On to `CCOc1ccc(CNC(=O)CCc2c(C)nn(-c3ccc(N4CCCCC4)nn3)c2C)cc1`, for which the Potency entry was “inactive”.

With `CCOc1ccc(NC(=O)CN2CCN(CC(=O)Nc3ccc(OC)cc3)CC2)cc1`, the Potency result was “inactive”.

In the case of `COC(=O)c1cc2occc2n1Cc1nc(-c2ccc(C)cc2)oc1C`, the Potency entry was “inactive”. Same read-out and setting: to `CCCC(=O)Nc1cccc(NC(=S)NC(=O)C(C)Oc2ccc(Cl)cc2Cl)c1` (stereo not drawn) belongs “inactive”. The same measure, in the same setting: to `Cc1ccc(C2CCN(C(=O)c3cnn(-c4ccccc4Cl)c3C3CCN(C(=O)OC(C)(C)C)CC3)C2)cc1` (stereo not drawn) belongs “inactive”; to `COc1cc(C(=O)Nc2ccc(OCc3cc(=O)n4cc(C)sc4n3)cc2)cc(OC)c1OC`, “inactive”. Still for that read-out and setting: to `COc1ccc2oc(=O)c(-c3cn4c(n3)sc3cc(OC)ccc34)cc2c1` belongs “inactive”. With `CCOc1ccc(NC(=O)c2cnn(-c3ccccc3)c2-n2cccc2)cc1`, the Potency result is “inactive”. `Cc1cccc(-c2nnc(SCC(=O)N3CCCc4ccccc43)o2)c1`: the Potency result was “inactive”.

Regarding `CCOC(=O)c1ccc(NC(=O)C2CC(=O)NC(=Nc3ccc(C)c(C)c3)S2)cc1` (stereo not drawn), the Potency result was “inactive”. As to `Cc1ccc(-n2c(CNc3ccc(F)cc3)nnc2SCC(=O)N2CCOCC2)cc1`, the Potency result is “inactive”.

Take `COc1ccc(NC(=O)c2ccco2)cc1NC(=O)c1ccc(C#N)cc1F`: the activity change, negative = cytotoxicity is -5.82% [at 9.22 µM].

Take `CN(CC(=O)Nc1cccc(C(F)(F)F)c1)S(=O)(=O)c1cccs1`: the Potency entry was “inactive”. Same read-out and setting: the same measure for `CN(C)CCCNC(=S)NCc1ccc(Cl)cc1`: “inactive”; for `CCOc1ccccc1NC(=O)C1CCCN(S(=O)(=O)c2cn(C)cn2)C1` (stereo not drawn): “inactive”. Take `O=C(NC1CCCCC1)c1ccc(Cn2c(SCc3ccccc3)nc3cccnc32)cc1`: the Potency result was “inactive”. Still for that read-out and setting: the same measure for `O=C(NC1CCCC1)C(c1ccccn1)N(C(=O)c1csnn1)C1CCCC1` (stereo not drawn): “inactive”; for `CC(=O)c1cccc(NC(=O)CSc2nc3c(c(=O)[nH]2)CCC3)c1`: “inactive”. The same measure, in the same setting: the same measure for `CC(=O)Nc1cc(C(=O)NCc2ccc(F)cc2)ccc1Sc1ccc(F)cc1`: “inactive”; for `Cc1cc(OCC(=O)Nc2ncn[nH]2)c(C)c(C)c1Br`: “inactive”.

Turning to `O=C(CC1N=C2c3ccccc3N=C(SCc3ccc(F)cc3)N2C1=O)NCc1cccs1` (stereo not drawn), the Potency result was “inactive”.

In the case of `Cc1ccc(CSc2nc3cccnc3n2Cc2ccc(C(=O)NC3CC3)cc2)cc1`, the Potency was 2.51 µM (active).

`Cc1nn(-c2nc(-c3ccccc3)cc(C(F)(F)F)n2)c(C)c1Cl`: the Potency entry was “inactive”.

As to `COc1ccc(CCNC(=O)c2cc(=O)c3c(C)cc(C)cc3o2)cc1OC`, the Potency result is “inactive”. Still for that read-out and setting: the same measure for `COc1cccc(C2C(C(=O)Nc3ccc(C)cc3C)=C(C)Nc3c(C(=O)Nc4ccccc4)cnn32)c1` (stereo not drawn): “inactive”.
